For 18 compounds, Potency, outcome and max response results are on record in PubChem BioAssay (NCATS).

One assay has as its system CRL-7250. Briefly: Cytotoxic Profiling of Annotated Libraries Using Quantitative High-Throughput Screening (AID 1296008). Also: potency is read from the fitted curve at half-maximal effect. As to max response: % is scaled to controls: 0 for no effect and ±100 for the full control effect. To be noted: Five cell lines viability, CellTiter-Glo ATP luminescence, 48-72 h; max response: active compounds read low. A digest of the protocol:
(§1)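 Cells exposed to compounds for 48 or 72 hr at 37 degrees Celsius. Viability read as ATP-coupled luminescence with CellTiter-Glo after 10 min at room temperature.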

Another assay concerns HEK293. Described as above. Particulars: Five cell lines viability, CellTiter-Glo ATP luminescence, 48-72 h; max response: active compounds read low. Put shortly:
as §1

Assay [1] relates to HaCat. The description is as above. To be noted: Five cell lines viability, CellTiter-Glo ATP luminescence, 48-72 h; max response: active compounds read low. A digest of the protocol:
as §1

The test system of another assay is KB-3-1. Described as above. To be noted: Five cell lines viability, CellTiter-Glo ATP luminescence, 48-72 h; max response: active compounds read low. Put shortly: as §1
The subject of the next assay is NIH3T3. The assay is described as above. Particulars: Five cell lines viability, CellTiter-Glo ATP luminescence, 48-72 h; max response: active compounds read low. Put shortly:
as §1

The test system of assay [2] is HACAT. The assay can be described thus: qHTS assay to identify novel small-molecules to repurpose for Merkel cell carcinoma treatment (AID 1296009). Also: potency is read from the fitted curve at half-maximal effect. Particulars: MCC and control cell lines, CellTiter-Glo viability, 72 h; at 44.8 µM (top of the series) unless noted. A digest of the protocol:
(§2)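 CellTiter-Glo luminescence after 72 hr compound exposure at 37 degree celsius gave cell viability. Libraries NPC and MIPE were run as 8- and 11-point dose responses; RLUs normalized to DMSO (negative) and no-cell (cytotoxicity) controls.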

In another assay the test system is HEK293T. The assay is described as above. To be noted: MCC and control cell lines, CellTiter-Glo viability, 72 h; series mostly up to 44.8 µM. A digest of the protocol: as §2
The test system of another assay is TAB113. Briefly: qHTS profiling for inhibitors of Plasmodium falciparum proliferation (AID 504749).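 Also: 0% = DMSO vehicle and full inhibition = artemisinin control.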 Particulars: P. falciparum in erythrocytes, SYBR Green DNA, 72 h; series mostly up to 28.7 µM. A digest of the protocol:
(§3)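 SYBR Green fluorescence (ex 485 nm, em 535 nm) reports parasite DNA after 72 h compound exposure of infected red cells at 0.3% parasitemia, 2.5% hematocrit; signal normalized to 0.29 uM artemisinin and vehicle wells.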

The next assay deals with TAB165. The assay is described as above. To be noted: P. falciparum in erythrocytes, SYBR Green DNA, 72 h; series mostly up to 28.7 µM. Put shortly: as §3
Another assay relates to W2. The assay is described as above. Particulars: P. falciparum in erythrocytes, SYBR Green DNA, 72 h; series mostly up to 28.7 µM. Put shortly: as §3

Several values for one entry are separate records, joined by “and”; a condition that tells them apart may be missing. Identical values can stand only once. Results filed as inconclusive are left out. Unmarked numbers belong to inactive results. Activity calls are given as the source filed them. Calls follow the shape of the dose curve; as a rule, active = well fitted inhibition curve with a large enough effect; inconclusive = small, poorly fitted or top-dose-only effect; inactive = flat fitted curve, though single readings scatter. Positions of bridges follow the written chain, without caps; N, C: chain ends. Non-standard residues stand in square brackets, D forms with d. Residues, ends and D or L forms follow the SMILES beside them. ξ: configuration not given here. *: point of attachment. Octanoyl(6-Me) = CCC(C)CCCCC(=O)*; ξThr(3R) = C[C@@H](O)C(N)C(=O)O; dDab = NCC[C@@H](N)C(=O)O; Dab = NCC[C@H](N)C(=O)O; Cbz = O=C(OCc1ccccc1)*
Also: nearly all actives have a fitted effect of over 60% in size.

Take `COc1cc(CCc2cc(NC(=O)c3ccc(N4C[C@@H](C)N[C@@H](C)C4)cc3)n[nH]2)cc(OC)c1`: the Potency is 4.69 µM (active) and 8.2 µM (active) in the assay with CRL-7250; 2.96 µM (active) with HEK293; 9.35 µM (active) in the assay on KB-3-1; 10.5 µM (active) in the assay on NIH3T3; 14.6 µM (active) with HEK293T. For the same compound, the result in the assay on HaCat [1] and in the assay with HACAT [2] was inactive.
With `COc1ccc([C@@H]2CNC(=O)C2)cc1OC1CCCC1`, the Potency entry in the assay on TAB113, in the assay on TAB165 and in the assay on W2 was “inactive” throughout. Further, the result in the assay with CRL-7250, in the assay on HaCat [1], with KB-3-1, in the assay on NIH3T3 and in the assay on HACAT [2] was inactive. In the assay with HEK293, the max response was 2.8%.
For `CC(C)C[C@@H](C=O)NC(=O)[C@H](CC(C)C)NC(=O)[C@H](CC(C)C)NC(=O)OCc1ccccc1` (Cbz-Leu-Leu-Leu-aldehyde), the Potency with CRL-7250 is 1.66 µM (active); in the assay on HEK293 it was 1.05 µM (active); in the assay on HaCat [1], 3.32 µM (active); with NIH3T3, 2.96 µM (active).
As for `COc1cc(C(=O)NC2CCN(C)CC2)ccc1Nc1ncc2c(n1)N(C1CCCC1)CCC(=O)N2C(C)C`, the max response was -17.1% in the assay on CRL-7250 and -42.1% with HaCat [1]. The Potency is 8.33 µM (active) with HEK293 and 1.32 µM (active) with NIH3T3.
On to `N#Cc1cc(NC(=O)Nc2nnc(-c3ccncc3)s2)ccc1-c1cn[nH]c1`, for which the max response in the assay with CRL-7250 is -3.75%; in the assay on KB-3-1, 0.642%; in the assay on NIH3T3, -2.38%. In addition, the compound was classed as inactive in the assay on HEK293, in the assay with HaCat [1] and with HACAT [2]. Besides, the Potency result with HEK293T is “inactive”.
Turning to `CON=C(C(=O)N[C@@H]1C(=O)N2C(C(=O)O)=C(CSC(=O)c3ccco3)CS[C@H]12)c1csc(N)n1`, the max response in the assay on CRL-7250 is 4.77%; with HaCat [1] it was 1.07%; in the assay on NIH3T3 it was -6.35%. Besides, the call with HEK293 and in the assay with KB-3-1 was inactive. In addition, the Potency entry in the assay on HEK293T is “inactive”.
Take `O=C(CN1C(=O)C2(CCCC2)NC[C@H]1c1cc(F)cc(F)c1)Nc1ccc2c(c1)C[C@@]1(C2)C(=O)Nc2ncccc21`: the outcome in the assay with CRL-7250 and in the assay with HEK293 was inactive. Besides, the max response was 3.79% in the assay with HaCat [1], 2.38% in the assay on KB-3-1 and -4.62% with NIH3T3. Also, the Potency entry in the assay on HEK293T is “inactive”.
With `CNC(=O)Nc1ccc(-c2nc(N3CC4CCC(C3)O4)c3cnn(C4CCC5(CC4)OCCO5)c3n2)cc1`, the Potency in the assay with CRL-7250 was 0.0047 µM (active); in the assay with HEK293, 0.0066 µM (active); in the assay on NIH3T3 it was 0.0526 µM (active). The max response with HaCat [1] was -19.6%.
As for `COC(=O)C=CC(=O)OC`, the max response in the assay on CRL-7250 was -5.16%; with KB-3-1, 7.81%; with NIH3T3 it was -0.0603%. Further, the call with HEK293, in the assay on HaCat [1] and with HACAT [2] was inactive. The Potency entry in the assay on HEK293T is “inactive”.
Consider `CC(Oc1ccc(O)cc1)(P(=O)(O)O)P(=O)(O)O`, for which the max response in the assay with CRL-7250 was 3.19%; in the assay with KB-3-1 it was -8.06%; in the assay with NIH3T3, -5.52%. Also, the call in the assay on HEK293, with HaCat [1] and in the assay on HACAT [2] was inactive. The Potency entry in the assay on HEK293T was “inactive”.
For `O=C(O)CCCCCC(=O)NN=C1CCCC1`, the max response in the assay with CRL-7250 was 1.92%; in the assay on HaCat [1] it was 0.832%; in the assay on KB-3-1, 3.36%; in the assay with NIH3T3 it was 3.56%. Further, the result with HEK293 was inactive. Further, in the assay with HEK293T, the Potency result was “inactive”.
Turning to `C=Cc1c(C)c2cc3nc(cc4[nH]c(cc5nc(cc1[nH]2)C(C)=C5CCC(=O)O)c(CCC(=O)OC)c4C)[C@@]1(C)C3=CC=C(C(=O)OC)[C@H]1C(=O)OC`, the results for the max response with CRL-7250 and in the assay with NIH3T3 were 1.72% and 4.13%, respectively. In addition, the Potency in the assay with HEK293 is 11.8 µM (active). Moreover, the result in the assay on HaCat [1], with KB-3-1 and in the assay with HACAT [2] was inactive.
With `CCC(C)CCCCC(=O)N[C@@H](CCN)C(=O)NC(C(=O)N[C@H](CCN)C(=O)N[C@@H]1CCNC(=O)C([C@@H](C)O)NC(=O)[C@@H](CCN)NC(=O)[C@@H](CCN)NC(=O)[C@@H](CC(C)C)NC(=O)[C@H](Cc2ccccc2)NC(=O)[C@H](CCN)NC1=O)[C@@H](C)O` (stereo partly drawn) ({Octanoyl(6-Me)}-[Dab][ξThr(3R)][dDab][dDab][Dab]F[dL][dDab][dDab][ξThr(3R)]; lactam 4-C), the result in the assay on CRL-7250, in the assay on HEK293 and in the assay with NIH3T3 was inactive. In addition, the values for the max response in the assay on HaCat [1] and with KB-3-1 were 0.455% and 0.786%, respectively. Besides, the Potency result in the assay on HEK293T was “inactive”.
Take `CN1C(C(=O)Nc2ccccn2)=C(O)c2sc(Cl)cc2S1(=O)=O`: the result with CRL-7250, in the assay with HEK293, in the assay on HaCat [1] and in the assay with HACAT [2] was inactive. For the same compound, the figures for the max response in the assay with KB-3-1 and with NIH3T3 were 3.99% and -1.3%, respectively. Further, the Potency result with HEK293T is “inactive”.
With `CC1(C)CC(O)CC(C)(C)N1[O]`, the call with CRL-7250, in the assay with HEK293, in the assay on HaCat [1] and in the assay on HACAT [2] was inactive. Further, the max response was 7.14% with KB-3-1 and -4% in the assay with NIH3T3. Besides, the Potency result in the assay with HEK293T is “inactive”.
Turning to `CC1=C(C(=O)Nc2cc3cn[nH]c3cc2F)C(c2ccc(Cl)cc2F)N=C(c2ccnc(Cl)c2)N1` (stereo not given), the max response is -26.3% in the assay with CRL-7250 and -46.1% with HaCat [1]. Also, the Potency with HEK293 is 13.2 µM (active); in the assay on NIH3T3, 11.8 µM (active).
For the compound `COC(=O)[C@@H]1CC2=CC(=O)CC[C@]2(C)[C@@]23O[C@@H]2C[C@@]2(C)[C@H](CC[C@@]24CCC(=O)O4)[C@@H]13`, the max response in the assay on CRL-7250 was -3.2%. Further, the result in the assay with HEK293, with HaCat [1], in the assay on KB-3-1, in the assay with NIH3T3 and in the assay with HACAT [2] was inactive. Also, the Potency entry in the assay with HEK293T was “inactive”.
With `CCCCCCCCCCCCc1ccc(S(=O)(=O)Nc2nncs2)cc1`, the compound was classed as inactive in the assay on CRL-7250, in the assay with HEK293, in the assay on KB-3-1 and in the assay with NIH3T3. In addition, in the assay on HaCat [1], the max response is -11%. Besides, the Potency result with HEK293T is “inactive”.
